Test results reported in PubChem BioAssay.
Several values for one entry are separate records, joined by “and”; a condition that tells them apart may be missing. Equal entries are not always repeated. Activity calls are given as the source filed them.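 The calls were made as follows, unless noted: active = inhibition at or above 50% relative to wild type and mutant plate controls; inactive = inhibition below 50%.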

Assays:
[1] = inhibitors of TNFa-induced NFkB p65 translocation, primary screen, imaging, HUVEC, MLSMR starter and 10KST1 sets (AID 438;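 active = inhibition above 20% together with a positive visual image hit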;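 also: compound added about 3h40 before a 20 min TNFalpha stimulation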;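 as to inhibition: signal is the nuclear over cytoplasmic p65 intensity ratio per well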); conditions: HUVEC TNFa-induced p65 nuclear translocation; cell count: measured here: nuclei count (cytotoxicity indicator), at 2.08 µM; inhibition: at 2 µM, stronger effect = higher value, 0% TNFa-plus-vehicle, 100% no-TNFa wells
[2] = inhibitors of mutant huntingtin aggregation, primary screen, imaging, exon1htt(103Q)mCFP cells, high-content imaging (AID 483;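 active = visual image review flags a hit and inhibition of aggregation exceeds 20%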;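 also: compound exposure lasted 3 days before fixation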;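 as to nuclei count: percent of the per-plate median nuclei count of sample wells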); conditions: exon1htt(103Q)mCFP cell line, aggregate imaging, at 2 µM; inhibition of aggregation: stronger effect = higher value; nuclei count: measured here: cell count, toxicity
[3] = inhibitors of E-selectin induction by TNFa, primary screen, imaging, HUVEC, immunofluorescence, MLSMR starter and 10KST1 sets (AID 487;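 active = visually confirmed hit in the image check and inhibition above 20%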;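 as to inhibition: signal is fraction of cell area covered by stained E-selectin grains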;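 as to nuclei count: 100% = median nuclei count of all wells on the same plate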); conditions: HUVEC TNFalpha-induced E-selectin immunofluorescence imaging, at 2 µM; inhibition: stronger effect = higher value; nuclei count: measured here: cell number, toxicity
[4] = DUSP6 inhibitors restoring Erk phosphorylation by chemical complementation, primary imaging in DUSP6-transfected HeLa (AID 609;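 active = compounds giving at least 50% inhibition in the cell-based MKP-3 phosphatase rescue imaging test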;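 as to inhibition: phospho-Erk level distribution per well compared with pooled transfected vehicle control wells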); conditions: HeLa MKP-3 transfected, phospho-Erk imaging KS statistic, at 10 µM, cells stimulated with TPA for 15 min
[5] = target: Dual specificity protein phosphatase 6 (Homo sapiens) (UniProt Q16828); assay: as above; conditions: HeLa MKP-3 transfected, phospho-Erk imaging KS statistic; at 10 µM; stronger effect = higher value; cells stimulated with TPA for 15 min
Chain of Dual specificity protein phosphatase 6 (Homo sapiens) (Q16828 whole entry, looked up): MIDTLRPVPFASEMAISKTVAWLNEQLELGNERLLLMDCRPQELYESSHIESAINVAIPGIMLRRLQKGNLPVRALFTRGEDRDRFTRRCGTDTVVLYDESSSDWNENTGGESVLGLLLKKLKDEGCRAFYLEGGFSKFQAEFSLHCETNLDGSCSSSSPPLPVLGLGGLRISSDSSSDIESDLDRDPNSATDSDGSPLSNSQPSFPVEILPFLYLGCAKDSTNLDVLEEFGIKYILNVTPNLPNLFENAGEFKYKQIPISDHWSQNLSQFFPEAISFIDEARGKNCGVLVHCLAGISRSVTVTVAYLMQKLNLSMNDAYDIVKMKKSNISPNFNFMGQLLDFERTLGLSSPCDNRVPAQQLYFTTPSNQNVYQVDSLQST

[6] = target: Voltage-gated potassium channel subunit beta-2 (Rattus norvegicus) (UniProt P62483); assay: KvBeta enzyme negative modulators, primary screen, biochemical, NADPH fluorescence (AID 622;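 active = fluorescence slope higher than the sample average by over 3 SD, cut at about -0.22 in these data, passing the limit was not always enough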;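 also: slope of raw intensity against log time taken from 70 to 1610 s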); conditions: recombinant KvBeta, 4-cyanobenzaldehyde reduction, at 10 µM, stronger effect = higher value
Chain of Voltage-gated potassium channel subunit beta-2 (Rattus norvegicus) (P62483 whole entry, looked up): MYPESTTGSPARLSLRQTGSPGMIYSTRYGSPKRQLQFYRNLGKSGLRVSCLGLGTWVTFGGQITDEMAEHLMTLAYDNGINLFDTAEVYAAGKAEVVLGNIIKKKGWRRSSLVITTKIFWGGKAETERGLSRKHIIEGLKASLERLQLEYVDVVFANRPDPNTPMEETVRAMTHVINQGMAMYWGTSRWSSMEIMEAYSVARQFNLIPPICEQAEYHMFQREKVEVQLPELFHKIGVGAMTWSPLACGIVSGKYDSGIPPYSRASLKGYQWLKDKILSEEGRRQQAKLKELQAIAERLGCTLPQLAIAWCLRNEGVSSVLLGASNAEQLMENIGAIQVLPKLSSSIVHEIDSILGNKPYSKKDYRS

[7] = target: Voltage-gated potassium channel subunit beta-2 (Rattus norvegicus) (UniProt P62483); assay: KvBeta positive modulators, primary screen, biochemical, NADPH fluorescence (AID 623;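 active = NADPH fluorescence slope more negative than the mean of all samples by about 3 SD, 99.7% confidence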;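 also: fluorescence intensity change per second fitted from 20 to 320 s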); conditions: Recombinant KvBeta, NADPH fluorescence decrease slope, 10 min; at 10 µM; stronger effect = lower value
[8] = target: Alpha-2C adrenergic receptor (Homo sapiens) (UniProt P18825); assay: modulators of alpha2C/GIRK thallium flux, primary screen, cell-based, HEK293 alpha2C/GIRK1/2 (AID 624;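 active = fluorescence slope after compound addition differing from the mean of all screened samples at 99.7% confidence, in either direction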;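 also: slope of fluorescence ratio to pre-addition baseline per second over 15 to 24 s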); conditions: thallium flux BTC fluorescence, at 10 µM, actives lie on both sides
Chain of Alpha-2C adrenergic receptor (Homo sapiens) (P18825 whole entry, looked up): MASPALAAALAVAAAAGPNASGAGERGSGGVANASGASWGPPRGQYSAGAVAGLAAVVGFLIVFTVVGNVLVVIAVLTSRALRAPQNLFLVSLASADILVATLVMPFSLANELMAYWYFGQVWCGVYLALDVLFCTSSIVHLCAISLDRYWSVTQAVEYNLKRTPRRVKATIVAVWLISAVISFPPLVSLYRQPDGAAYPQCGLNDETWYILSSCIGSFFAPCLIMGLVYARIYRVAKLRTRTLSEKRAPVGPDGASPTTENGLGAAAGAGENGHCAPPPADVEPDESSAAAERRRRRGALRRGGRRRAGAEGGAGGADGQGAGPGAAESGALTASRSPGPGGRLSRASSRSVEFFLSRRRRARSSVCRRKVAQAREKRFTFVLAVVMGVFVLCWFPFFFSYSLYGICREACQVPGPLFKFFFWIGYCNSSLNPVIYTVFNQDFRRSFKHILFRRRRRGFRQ

[9] = inhibitors of larval lipid processing in zebrafish, primary screen, whole organism, PED6 fluorescence, gall bladder and intestine (AID 686;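 active = a full or partial loss of lipid-probe fluorescence in the fish gall bladder, intestine or both, judged by eye; inactive = no fluorescence loss, or compound toxic to the fish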;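 also: larvae 5 to 7 days old with five fish per well; signal comes from phospholipase A2 cleavage of quenched PED6 carried via bile; overnight exposure to compound and PED6 before scoring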); conditions: Zebrafish larvae PED6 lipid processing, fluorescence scoring; screened at 20 µM (by protocol)
[10] = inhibitors of Chlamydomonas gravitaxis, primary screen, whole organism, Chlamydomonas reinhardtii, WT vs cilia-less mutant, absorbance, 96-well (AID 463189); conditions: OD600 absorbance, 2 days, at 10 µM, stronger effect = higher value;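 also: 0% = wild type cc124 cells in DMSO and 100% = ciliumless bld1 mutant cells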
[11] = inhibitors of Sendai virus-induced IRF3 signaling, primary screen, TLR/RLR signaling modifier project, cell-based, Sendai virus stimulus, luciferase, 10K MLSCN set (AID 602276;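 active = inhibition at or above 50% at 10 µM; inactive = inhibition below 50%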;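 also: firefly luciferase from ISG56 promoter only with Renilla not read in this screen; 0% = Sendai virus plus DMSO and 100% = medium plus DMSO without virus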); conditions: HEK293 RL24 IRF3 luciferase reporter, at 10 µM, stronger effect = higher value
[12] = inhibitors of poly I:C-induced TLR3 signaling, primary screen, cell-based, poly I:C stimulus, luciferase, 10K MLSCN set (AID 602277;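 active = inhibition of the reporter signal at or above 50%; inactive = inhibition below 50%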); conditions: HEK293-TLR3 RL24 IRF3 luciferase reporter, at 10 µM, stronger effect = higher value
[13] = target: Muscarinic acetylcholine receptor M4 (Homo sapiens) (UniProt P08173); assay: compounds altering M4/GIRK thallium flux, either direction, primary screen, M4 allosteric agonist project, cell-based, HEK293 M4/GIRK, BTC-AM (AID 625;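 active = fluorescence slope after compound addition differing from the mean of all tested samples at 99.7% confidence, mostly higher but some lower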;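 also: thallium influx through GIRK channels coupled to M4 in HEK293 cells with BTC-AM dye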); conditions: at 10 µM, actives lie on both sides
Chain of Muscarinic acetylcholine receptor M4 (Homo sapiens) (P08173 whole entry, looked up): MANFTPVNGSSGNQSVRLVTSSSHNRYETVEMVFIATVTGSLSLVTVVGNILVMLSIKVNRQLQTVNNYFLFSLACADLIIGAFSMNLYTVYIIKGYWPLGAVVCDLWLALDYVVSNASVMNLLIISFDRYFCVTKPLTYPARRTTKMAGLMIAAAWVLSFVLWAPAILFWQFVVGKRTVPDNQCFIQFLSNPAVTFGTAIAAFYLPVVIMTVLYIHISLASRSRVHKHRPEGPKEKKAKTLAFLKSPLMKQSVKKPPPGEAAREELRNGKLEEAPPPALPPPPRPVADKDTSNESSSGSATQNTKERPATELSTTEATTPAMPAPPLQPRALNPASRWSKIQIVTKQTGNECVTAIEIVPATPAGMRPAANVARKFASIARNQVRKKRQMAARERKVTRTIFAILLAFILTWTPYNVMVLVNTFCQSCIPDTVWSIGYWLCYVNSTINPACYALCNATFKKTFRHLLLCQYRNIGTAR

[14] = measured here: cell density z-score
[15] = measured here: nuclear c-Myc green intensity z-score
[16] = measured here: nuclear pErk red intensity z-score, stronger effect = higher value

| Structure (SMILES) | cell count [1] | inhibition [1] | inhibition of aggregation [2] | nuclei count [2] [%] | inhibition [3] | nuclei count [3] [%] | z-score [4, 14] | z-score [4, 15] | z-score [4, 16] | inhibition [5] | fluorescence slope [6] | NADPH fluorescence slope [7] | slope [8] | outcome [9] | inhibition [10] | inhibition [11] | inhibition [12] | fluorescence slope [13] |
| --- | --- | --- | --- | --- | --- | --- | --- | --- | --- | --- | --- | --- | --- | --- | --- | --- | --- | --- |
| Cc1onc(-c2ccccc2)c1C(=O)N[C@@H]1C(=O)N2[C@@H]1SC(C)(C)[C@@H]2C(=O)O | 638 | -3.4% (inactive) | -5% (inactive) | 102 | -91.9% (inactive) | 126 | -0.0512 | -0.454 | 0.656 | 25.1% (inactive) | -0.532 (inactive) | -4.6e-05 (inactive) | 0.00473 (inactive) | inactive | -11.8% (inactive) | -2.42% (inactive) | 27.7% (inactive) |  |
| O=C(C1=C(O)C(=O)N(c2ncccn2)C1c1cccc(Cl)c1)c1ccco1 (stereo not given) | 454 | -2.1% (inactive) | 23.5% (inactive) | 97.7 | -61.9% (inactive) | 138 | 0.991 | -0.348 | 0.185 | -4.7% (inactive) | -0.349 (inactive) | -2.5e-05 (inactive) | 0.00586 (inactive) | inactive | 3.84% (inactive) | 11% (inactive) | 1.21% (inactive) |  |
| COc1ccc2c(c1)c(CC(=O)OCC(=O)O)c(C)n2C(=O)c1ccc(Cl)cc1 | 609 | -4% (inactive) | -25.2% (inactive) | 89.1 | -34.9% (inactive) | 111 | -0.113 | 0.548 | -0.549 | 17.3% (inactive) | -0.451 (inactive) | -3.8e-05 (inactive) | 0.00555 (inactive) | inactive | 14.4% (inactive) | 11.9% (inactive) | 36.9% (inactive) |  |
| COCCc1ccc(OCC(O)CNC(C)C)cc1 (stereo not given) | 534 | 1.4% (inactive) | -4.4% (inactive) | 85.7 | -71.5% (inactive) | 108 | -1.75 | 1.07 | 0.0458 | 8% (inactive) | -0.46 (inactive) | -3.7e-05 (inactive) | 0.00577 (inactive) | inactive | -6.24% (inactive) and 33.7% (inactive) | 15.3% (inactive) | 32.2% (inactive) |  |
| Cn1c(=O)c2c3c(sc2n2c(SCc4ccccc4)nnc12)CCCC3 | 550 | -5.3% (inactive) | 1.8% (inactive) | 103 | -44% (inactive) | 99.3 | -0.0166 | -0.0898 | -0.287 | 4.37% (inactive) | -0.371 (inactive) | -1.7e-05 (inactive) | 0.00552 (inactive) | inactive | 32.4% (inactive) | -3.8% (inactive) | 97.9% (active) |  |
| CCN(CC)CCNC(=O)c1cc(Cl)c(N)cc1OC | 552 | -4.5% (inactive) | 5.6% (inactive) | 106 | -17.3% (inactive) | 120 | 0.156 | -0.776 | 0.343 | -0.493% (inactive) | -0.444 (inactive) | 4.3e-05 (inactive) | 0.00461 (inactive) | inactive | 8.75% (inactive) and -3.64% (inactive) | -8.87% (inactive) | 30.5% (inactive) |  |
| CN1CCC(=C2c3ccccc3CC(=O)c3sccc32)CC1 | 641 | 5.3% (inactive) | 5.4% (inactive) | 97.7 | -56.9% (inactive) | 126 | 2.91 | 0.175 | -2.59 | 10.2% (inactive) | -0.5 (inactive) | -6.2e-05 (inactive) | 0.00525 (inactive) | inactive | -11.3% (inactive) and 22.8% (inactive) | -1.65% (inactive) | 51.2% (active) |  |
| NC(Cc1ccc(Oc2ccc(O)cc2)cc1)C(=O)O (stereo not given) | 563 | -6.8% (inactive) | -8.1% (inactive) | 103 | -19.7% (inactive) | 103 | -0.271 | -1.56 | -0.79 | 3.45% (inactive) | -0.495 (inactive) | -5.7e-05 (inactive) | 0.00414 (inactive) | inactive | -4.82% (inactive) | 11.4% (inactive) | 24.4% (inactive) |  |
| Cc1ccc(-n2ncc3c(N4CCN(c5ccccc5)CC4)ncnc32)c(C)c1 | 600 | -15.9% (inactive) | -1.5% (inactive) | 113 | -27.8% (inactive) | 154 | -0.444 | -0.19 | 1.79 | -12.6% (inactive) | -0.379 (inactive) | -5e-05 (inactive) |  | inactive | 2.19% (inactive) | 20.5% (inactive) | -19.9% (inactive) | 0.00708 (inactive) |
| O=C(NO)c1ccccc1O | 594 | 1.9% (inactive) | -2.3% (inactive) | 103 | -35.8% (inactive) | 102 | -0.325 | -0.0884 | -1.2 | 5.79% (inactive) | -0.458 (inactive) | -2.4e-05 (inactive) | 0.00615 (inactive) | inactive | -11.3% (inactive) | 5.89% (inactive) | 19.5% (inactive) |  |
